Screening data deposited in PubChem by Sanford-Burnham Center for Chemical Genomics.
Many of the other results were omitted from the sample, so hits are more common in it than they were.
VHR inh color = VHR1 phosphatase inhibitors, primary screen, biochemical, colorimetric, HTS. recombinant VHR phosphatase, colorimetric substrate read-out. hit rate 0.7% among 50,000. inhibition, % at 20 µM; in the data active = inhibition above about 60%
Target sequence (P51452 whole entry, looked up): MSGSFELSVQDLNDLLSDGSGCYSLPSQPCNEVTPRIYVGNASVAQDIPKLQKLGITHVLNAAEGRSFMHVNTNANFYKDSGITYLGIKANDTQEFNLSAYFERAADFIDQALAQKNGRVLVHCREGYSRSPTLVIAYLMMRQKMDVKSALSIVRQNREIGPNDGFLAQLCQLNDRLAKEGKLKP
Large screens that a line does not name were inactive.

CC(C)(C)c1ccc(C(=O)Nc2ccc(NC(=O)c3ccc4c(c3)OCCO4)cc2)cc1	none
CCCCOc1ccc(C(=O)Nc2ccccc2-c2nc3ccccc3s2)cc1	none
CN1CCC(=NNC(=O)c2cccc([N+](=O)[O-])c2)CC1	none
O=[N+]([O-])c1ccc(-c2ccc(C(=S)N3CCOCC3)o2)cc1	none
CCC(=NCCCn1ccnc1)c1c(C(F)(F)F)[nH]n(-c2nc3ccccc3s2)c1=O	none
O=C(COc1ccc(Cl)cc1Cl)Nc1ccccc1C(=O)Nc1ccccc1	none
COC(=O)C1=C(C)N(C)C(C)=C(C(=O)OC)C1c1ccc(OC)c(OC)c1	none
O=[N+]([O-])c1ccc(-n2nncc2C23CC4CC(CC(C4)C2)C3)cc1	none
COCC(=O)N/N=C/c1ccc(OC/C=C/Cl)cc1	none
Clc1cc2c(cc1CSc1nnnn1-c1ccccc1)OCO2	VHR inh color 111.5
COc1ccccc1OCCOc1c(Cl)cc(/C=N/n2cnnc2)cc1OC	none
O=C1NC(=S)N(c2ccccc2)C(=O)/C1=C/c1cc(Cl)cc(Cl)c1O	none
Cn1cccc1/C=C1/C(=O)NC(=S)N(c2cccc(Cl)c2)C1=O	VHR inh color 75
Cc1ccc(N=C2NC(=O)/C(=C/c3ccc(F)cc3)S2)cc1Cl	none
Cc1cc(/C=N\Nc2ccc([N+](=O)[O-])cn2)c(C)n1-c1ccccc1F	none
Cc1ccc(C)n1-c1cc(C(=O)O)cc(C(=O)O)c1	none
O=C1NC(=S)N(c2ccc(F)cc2)C(=O)/C1=C/c1ccc(Br)o1	VHR inh color 94.5
Cc1cc(Br)ccc1N1C(=O)/C(=C/c2cccs2)C(=O)NC1=S	VHR inh color 102
O=C1CC(c2ccccc2F)c2cc(Br)c3ccccc3c2N1 (stereo not drawn)	none
COc1ccc(Cc2noc(Cc3ccc(Cl)cc3)n2)cc1	none
CC1=NN(C(=O)c2cccc(C)c2O)C(O)(c2ccc(Cl)cc2)C1 (stereo not drawn)	none
Cc1ccc(Cl)cc1N(Cc1ccc(C(=O)N(C(C)C)C(C)C)cc1)S(=O)(=O)c1ccccc1	none
O=C(O)C1Nc2c(Cl)cc(Cl)cc2C2C=CCC12 (stereo not drawn)	VHR inh color 96.8
COc1cccc(OCCOc2ccc(/C=N/n3cnnc3)cc2OC)c1	VHR inh color 116
O=C1OC(/C=C/c2ccccc2)=NC/1=C/c1cccc([N+](=O)[O-])c1	none
COc1ccc(NC(=O)c2nn3c(C(F)(F)F)cc(-c4cccs4)nc3c2Br)c(OC)c1	none
N#Cc1c(-c2ccc(F)cc2)c(C#N)c2nc3ccccc3n2c1N	none
CN(Cc1ccccc1)Cc1c(O)ccc2c3c(c(=O)oc12)CCC3	none
CCOc1cc(/C=N/n2cnnc2)ccc1OS(=O)(=O)c1ccccc1	none
Cc1ccccc1/C(N)=N/OC(=O)c1ccc(C)c([N+](=O)[O-])c1	none
O=C1NC(=S)N(c2ccc(Br)cc2)C(=O)/C1=C/C=C/c1ccccc1	none
C#CCOc1c(Br)cc(/C=C2\C(=O)NC(=O)N(c3cc(C)cc(C)c3)C2=O)cc1OC	none
CC(C)CCNC(=O)c1ccccc1C(=O)NCCC(C)C	none
Cc1cccc(NC(=O)C(C)Oc2ccccc2)c1C (stereo not drawn)	none
O=S(=O)(NC1C2CC3CC(C2)CC1C3)c1ccc(Cl)cc1 (stereo not drawn)	none
Cc1ccc(OCC(=O)N/N=C\c2cc(Cl)cc(Br)c2O)cc1	none
COC(=O)c1c(N)sc(C)c1-c1ccc(OC)cc1	none
O=C1N/C(=N/N=C/c2ccccc2O)SC1Cc1cc(Cl)ccc1Cl (stereo not drawn)	none
COC(=O)CCN1C(=O)/C(=C\c2ccc([N+](=O)[O-])cc2)SC1=S	none
O=C1NN(c2ccccc2)C(=O)/C1=C/c1cccn1-c1ccc([N+](=O)[O-])cc1	none
O=C(Nc1ccccc1C(F)(F)F)c1ccc(-c2cc(Cl)ccc2Cl)o1	VHR inh color 112.3
Cc1ccc(N=C2NC(=O)/C(=C/c3cccc(O)c3)S2)cc1Cl	none
COc1cc(/C=N/N=c2\sc3ccccc3n2C)ccc1O	none
COc1cccc(/C=N\n2c(C)nnc2C)c1O	none
COc1ccc(CNCc2ccc(Cl)cc2)cc1OC	none
COc1ccc2c(c1)c(/C=C/c1nc3ccccc3c(=O)n1-c1cccc([N+](=O)[O-])c1)c(C)n2C	none
Cc1cccc(COc2ccc3c(c2)oc(=O)c2ccccc23)c1	VHR inh color 96
Cc1c(C#N)c(=O)ncn1-c1ccc(Br)cc1	none
CCOC(=O)c1ccc(N2NC(=O)/C(=C/c3cccc(Br)c3)C2=O)cc1	none
COC(=O)c1c(C)oc2ccc(OC(=O)N3CCOCC3)cc12	none
Cc1c(C(=O)O/N=C(\N)c2ccc(Cl)cc2)cccc1[N+](=O)[O-]	none
CCCN1CCC(=NNC(=O)c2ccccc2O)CC1	none
CC1=C(C(=O)OC(C)C)C(c2ccc(C)s2)NC(=O)N1C (stereo not drawn)	none
CCOC(=O)C1=NNC(C(=O)OCC)(C(=O)OCC)C1c1ccccc1 (stereo not drawn)	VHR inh color 101.2
O=[N+]([O-])c1ccc(-c2ccc(C(=S)N3CCCCC3)o2)cc1	none
CCOc1cc(/C=N/n2cnnc2)ccc1OCCOc1ccc(C)cc1	none
COc1ccccc1CNC(=O)COc1ccc(C)cc1Br	none
COC(=O)c1ccc(/C=C2\SC(N3CCOCC3)=NC2=O)cc1	none
Cc1ccc(C)n1-c1ccc(C(=O)O)c(Cl)c1	none
O=C(Oc1ccc(-n2cnnn2)cc1)N1CCOCC1	VHR inh color 113.1
O=C(O)CCC(=O)NNC(=O)c1ccncc1	none
O=C(Nc1ccc(F)cc1)c1sc2cc(Cl)ccc2c1Cl	none
CC1=C(C(=O)OC(C)C)C(c2ccccc2F)CC(=O)N1 (stereo not drawn)	VHR inh color 118
CCC(C)N1CCN(Cc2cc(OC)c(OC)c(OC)c2)CC1 (stereo not drawn)	none
C=CCN1C(=O)NC(=O)C(=Cc2cccn2C)C1=O	none
CCOC(=O)C1=C(O)/C(=C/c2ccc(-c3ccccc3)cc2)SC1=Nc1ccc(OC)cc1	VHR inh color 115
CCN1C(=O)/C(=C/c2cccn2C)C(=O)NC1=S	VHR inh color 66
Cc1ccc(N2C(=O)NC(=O)/C(=C\c3sccc3C)C2=O)cc1	none
CCOC(=O)c1cnn(-c2ccccc2)c1NC(=O)c1cccc(F)c1	none
O=C1NC(=S)N(c2cccc(Br)c2)C(=O)/C1=C/C=C/c1ccccc1	VHR inh color 69
O=c1c2ccccc2nc(/C=C/c2c[nH]c3ccccc23)n1-c1cccc([N+](=O)[O-])c1	none
Cc1cc(/C=N/n2cnnc2)c(C)n1-c1ccc(F)cc1	none
CC(=O)NCCCc1oc2ccc(O)cc2c1[N+](=O)[O-]	none
CCN1C(=O)/C(=C/c2ccc(C)o2)C(=O)NC1=S	none
CCOC(=O)c1sc(NC(=O)c2cnccn2)c(C(=O)OCC)c1C	none
O=C(Nc1ccc(S(=O)(=O)N2CCc3ccccc32)cc1)c1ccc(F)cc1	none
COc1cc(C(=O)N/N=C(\C)c2ccc(Cl)s2)ccc1O	none
Cn1/c(=N/N=C/c2ccncc2)sc2ccccc21	none
CCOC(=O)c1c(NC(=O)c2ccc(-c3ccc([N+](=O)[O-])cc3)o2)sc2c1CCCC2	none
CC(C)c1ccc(N2C(=O)NC(=O)/C(=C/c3ccc(Br)o3)C2=O)cc1	VHR inh color 81.6
O=C1S/C(=C\c2cc3c(cc2Br)OCO3)C(=O)N1c1ccccc1	none
Cc1c(Cl)cccc1N=C1NC(=O)/C(=C/c2ccc(O)c([N+](=O)[O-])c2)S1	none
C=CCN1C(=O)/C(=C\c2cccn2-c2ccc([N+](=O)[O-])cc2)C(=O)NC1=S	VHR inh color 80.0
